Experimental findings from the supplement of paper PMC13094657 are described below.

Test [1] relates to MDA-MB-231. As to the kind of experiment: cell viability relative to vehicle unstimulated control (fraction); higher = more viable cells. The following applies: pre-treatment time: 18 h then 24 h IFNg/TNF.
Test [2] has as its system MDA-MB-231. The test can be described thus: kynurenine production, fold change vs DMSO IFNg/TNF control; higher = more kynurenine produced (less inhibition). Conditions: pre-treatment time: 18 h then 24 h IFNg/TNF. In short, it runs like this:
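In 96-well plates, MDA-MB-231 cells (7 × 10^4/well) were given 24 h to settle, pre-treated for 18 h with each natural product in 0.1% DMSO, and stimulated for 24 h with IFNγ (1 U/ml) and TNF (6.25 ng/ml) at 37°C. Supernatants were processed with trichloroacetic acid and p-dimethylaminobenzaldehyde and read at 492 nm against 0–100 μM standards. In the first screening round, kynurenine production, as fold change over same-plate cytokine-stimulated vehicle wells, was averaged over duplicate plates.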

SMILES strings stand for the structures. ± gives the standard deviation of the averaged measurements.
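Wherever cell viability relative to vehicle unstimulated control is given: viability of the cells left after supernatant collection, read with Deep Blue dye added for 4 h, as absorbance at 570 nm minus 600 nm.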

Regarding `CO[C@H]1O[C@@H]2O[C@@]3(C)CC[C@H]4[C@H](C)CC[C@@H]([C@H]1C)[C@@]24OO3` [Artemether] (compound dose: 10 uM), in the test on MDA-MB-231 [1], the cell viability came to 1 ± 0.11. Also, in the test on MDA-MB-231 [2], the kynurenine production worked out at 0.37 ± 0.12.
Regarding `C=C(C)[C@@H]1CC[C@]2(C)CC[C@]3(C)[C@H](CC[C@@H]4[C@@]5(C)CCC(=O)C(C)(C)[C@@H]5CC[C@]43C)[C@@H]12` [Lupenone] (compound dose: 10 uM), in the test with MDA-MB-231 [1], the cell viability is 0.9789 ± 0.0076. Moreover, the kynurenine production in the test on MDA-MB-231 [2] amounted to 0.898 ± 0.16.
The matching figures for `C[C@H](CC[C@@H](OC[C@@H]1O[C@H](OC[C@H]2O[C@@H](O)[C@H](O)[C@@H](O)[C@@H]2O)[C@@H](O)[C@H](O)[C@H]1O)C(C)(C)O)[C@H]1CC[C@@]2(C)[C@@H]3CC=C4[C@@H](CC[C@H](O)C4(C)C)[C@]3(C)[C@H](O)C[C@]12C` [Mogroside IIA1] (compound dose: 10 uM): 1.22 ± 0.15 and 1.07 ± 0.13.
For the compound `C[C@@]12C[C@@]3(O)O[C@@H](O1)[C@]1(COC(=O)c4ccc(O)cc4)[C@@H]3C[C@]12O[C@@H]1O[C@H](CO)[C@@H](O)[C@H](O)[C@H]1O` [Oxypaeoniflorin] (compound dose: 10 uM), the cell viability in the test with MDA-MB-231 [1] came to 1.05 ± 0.069. Further, the kynurenine production in the test with MDA-MB-231 [2] is 0.916 ± 0.082.
The matching figures for `CC(=O)OCC1=CCC2C(C=C(C)C(=O)C3(OC(C)=O)CC(C)C(OC(=O)c4ccccc4)C3C1OC(C)=O)C2(C)C` (configuration not stated) [Euphorbia factor L7b] (compound dose: 10 uM): 1.07 ± 0.03 and 0.936 ± 0.035.
Turning to `C[C@@H]1O[C@@H](O[C@H]2[C@H](O[C@H]3[C@H](O[C@H]4CC[C@]5(C)[C@H]6CC=C7[C@@H]8CC(C)(C)CC[C@]8(C(=O)O)CC[C@@]7(C)[C@]6(C)CC[C@H]5C4(C)C)OC[C@H](O)[C@@H]3O)O[C@H](CO)[C@@H](O)[C@@H]2O)[C@H](O)[C@H](O)[C@H]1O` [Raddeanin A] (compound dose: 10 uM), the cell viability in the test on MDA-MB-231 [1] amounted to 0.0234 ± 0.033. The kynurenine production in the test on MDA-MB-231 [2] amounted to 0.116 ± 0.011.
